Screens (PubChem)
TWEAK-Fn14 inh = TWEAK-Fn14 signaling inhibition; TWEAK-stimulated Fn14 reporter cells, luciferase luminescence, 8 h; actives 2% (n = 360,000); inhibition, % at 10 µM; in the data active means inhibition above about 50%
TROY signal inh = blocks TROY-dependent signaling in reporter cells | actives 0.98% (n = 360,000) | AID 1347056 | Q293 LMP1-TROYcd NF-kB luciferase reporter, 4 h | inhibition, % at 10 µM;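 active means compounds whose plate-normalised and pattern-corrected inhibition of the luciferase reporter signal at the single screening dose is 50% or more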
KKLEB cytotox = CF airway cell cytotoxicity counter-screen; KKLEB CF airway cells viability, ATPlite luminescence, overnight; active compounds read low; cells stimulated with P. aeruginosa culture filtrate; activity change (cytotoxicity), % at 5 µM; actives 0.36% (n = 360,000);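 active means corrected activity change at or below -50% at 5 µM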
LGR2 inh = inhibitors of bursicon-induced Drosophila LGR2 receptor cAMP signaling | inhibition, % at 9.99 µM | HEK293 LGR2, CRE-luciferase, bursicon-stimulated, 4 h | actives 0.35% (n = 380,000);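 active means drop in luminescence signal, shown as inhibition above about 50% in the replicate tests, limit read from the data, passing the limit was not always enough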;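 further: agonist challenge used bursicon conditioned medium at about half maximal strength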
CF NFkB block = inhibitors of cystic fibrosis induced NF-kB; KKLEB NF-kB-GFP reporter, PAF-induced, GFP fluorescence overnight; inhibition, % at 5 µM; actives 0.86% (n = 360,000); AID 588850;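 active means at least 50% inhibition at 5 µM, scaled per plate between neutral and stimulator controls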;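 further: PAF is a Pseudomonas aeruginosa culture filtrate used as stimulus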
EWS-Fli block = blocks EWS/Fli oncoprotein-driven transcription; inhibition, % at 12.6 µM; AID 651661; actives 0.67% (n = 350,000); A673 NR0B1-luciferase reporter, viability-normalised;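 active means mean inhibition of at least 50% after viability correction, with every replicate also passing that limit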;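 further: firefly luciferase signal divided by Alamar Blue viability fluorescence both relative to DMSO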
Hits are given with their value; 0 = inactive; - = no result shown. The list is not random: actives were taken first. Their share in the collection is about 2.6%.

SMILES	TWEAK-Fn14 inh	TROY signal inh	KKLEB cytotox	LGR2 inh	CF NFkB block	EWS-Fli block
C[C@@H]1CCCCO[C@@H](CN(C)S(C)(=O)=O)[C@H](C)CN([C@H](C)CO)C(=O)c2cc(NC(=O)CCC(F)(F)F)ccc2O1	-	-	-	0	-	0
CC(C)(C)[C@H](N)C(=O)N[C@H]1CCC2C3CC=C4C[C@@H](O)CC[C@]4(C)C3CC[C@@]21C (stereo not given in full)	0	0	-68	65	0	56
CO[C@H]1CN(C)C(=O)c2cc(NS(C)(=O)=O)ccc2OC[C@@H](C)N(CC2CCOCC2)C[C@@H]1C	-	-	-	0	-	0
CC(C)(C)c1ccc(C(=O)NNc2ncccc2-n2cccc2)cc1	0	53.5	0	0	0	0
Cc1cc(C(=O)Nc2ccc3c(c2)C(=O)N(C)[C@@H]2CC[C@H](CC(=O)N[C@@H](C)c4ccccc4)O[C@@H]2CO3)no1	-	-	-	0	-	0
C[C@@H]1CCCCO[C@@H](CN(C)Cc2ccc(C(=O)O)cc2)[C@H](C)CN([C@H](C)CO)C(=O)c2cc(NC(=O)Nc3ccccc3)ccc2O1	-	-	-	0	-	0
CC(C)(C)OC(=O)NCc1ccc(CNC(=O)c2nc[nH]c2C(=O)NCc2ccccc2)cc1	0	0	0	0	0	0
NCCCNc1nc(N)c([N+](=O)[O-])c(NC2CCCCC2)n1	0	0	0	54	0	0
COc1cc2c(cc1NC(=O)CN1C(=O)NC3(CCc4ccccc43)C1=O)oc1ccccc12 (stereo not given)	61.8	0	0	-	0	-
COc1cc(/C=N/NC(=O)COc2cc(C)cc(C)c2)ccc1OS(=O)(=O)c1ccc(C)cc1	62	0	0	0	0	0
C[C@H]1CN([C@@H](C)CO)C(=O)c2cc(NC(=O)C3CC3)ccc2O[C@H]1CN(C)C(=O)Nc1cccc2ccccc12	-	-	-	0	-	0
Cc1cc(C)c(C)c(S(=O)(=O)N2CCN(Cc3nc4ccccc4[nH]3)CC2)c1C	0	0	0	-	0	-
CCC(=O)Nc1cccc(-c2cnc3ccccc3n2)c1	0	0	0	0	0	-
Cc1nc(NC(=O)c2ccco2)sc1C(=O)O	59	0	0	0	0	0
COc1ccc2cc(CNCCOCCOCCNCc3ccc4cc(OC)ccc4c3)ccc2c1	0	57.6	0	102.7	0	55.6
O=C(Nc1ccc(OCC(F)(F)C(F)F)c(C(F)(F)F)c1)c1ccccc1O	0	0	-51	-	0	-
CCNC(=O)[C@H]1[C@H](CO)[C@H]2Cn3c(cccc3=O)[C@@H]1N2C(=O)C1CCC1	-	-	-	0	-	0
CCc1ccc(-c2nc(CSCC(=O)NCc3ccco3)c(C)o2)cc1	65.0	0	0	0	0	83.6
N#Cc1ccccc1OCCN1C(=O)c2ccccc2C1=O	0	0	0	0	0	-
COc1ccc(-c2nnc(N(C)C(=O)c3ccno3)s2)cc1	50	-	0	-	0	-
O=C(N[C@H]1CC[C@H](CCNC(=O)c2cnccn2)O[C@@H]1CO)c1ccc2c(c1)OCO2	-	-	-	0	-	0
O=C(CN1CCCC1)Nc1ccc(-c2nc3cc(NC(=O)CN4CCCC4)ccc3o2)cc1	0	52.8	0	-	0	-
COc1ccc(S(=O)(=O)Nc2cccc3c2O[C@@H](CN(C)Cc2ccc(Oc4ccccc4)cc2)[C@@H](C)CN([C@@H](C)CO)C3=O)cc1	-	-	-	0	-	0
Cc1ccc(S(=O)(=O)Nc2ccc3c(c2)C(=O)N([C@H](C)CO)C[C@@H](C)[C@H](CN(C)Cc2ccc(C(F)(F)F)cc2)OCCCC[C@H](C)O3)cc1	-	-	-	0	-	66
C[C@@H]1CCCCO[C@H](CN(C)C(=O)CCCN(C)C)[C@@H](C)CN([C@@H](C)CO)C(=O)c2cc(NC(=O)CCC(F)(F)F)ccc2O1	-	-	-	0	-	0
SMILES	TWEAK-Fn14 inh	TROY signal inh	KKLEB cytotox	LGR2 inh	CF NFkB block	EWS-Fli block
CO[C@H]1CN(C)C(=O)c2cc(NS(C)(=O)=O)ccc2OC[C@H](C)N(C(=O)c2ccc3c(c2)OCO3)C[C@H]1C	-	-	-	0	-	0
C[C@H](CO)N1C[C@H](C)[C@H](CN(C)C(=O)c2cccc(F)c2)Oc2ncc(-c3ccncc3)cc2C1=O	-	-	-	0	-	0
O=C(Cn1ncc2c1-c1ccccc1OC2)N1CCc2ccccc21	0	0	0	0	0	0
Cc1cc(OCC(=O)Nc2ccncc2)ccc1Br	88	-	0	-	0	-
CNC(=O)CC1C(=O)N(c2ccc(Cl)cc2)C(=S)N1NC(=O)c1cccc(F)c1 (stereo not given)	0	0	0	0	0	0
CC(C)NC(=O)Nc1ccc2c(c1)C(=O)N([C@H](C)CO)C[C@H](C)[C@H](CN(C)CC1CC1)OCCCC[C@H](C)O2	-	-	-	0	-	0
